# In the supplement of paper PMC6555819:
# What was measured:
# Assay in all cases: PBM binding z-score (relative to random genomic background probes); higher = stronger binding; sequences stand for … in GC…GCGATTGACAGCGTAGAATGAAGG
# [1] = tested on: PPARg:RXRa DBDmut IVT, anti-RXR (DBD mutation: RXRa K156A/R161A, NR concentration 270 nM, RXRa partner concentration 90 nM)
# How it was run: (§1)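 Binding z-scores take random background probes as their reference. They come from custom Agilent 4×180K protein-binding microarrays incubated 1 h with ligand-free nuclear receptor dimers, with antibodies against each partner (one per run) detecting binding. Scanned fluorescence was regression-normalized.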
# [2] = tested on: PPARg:RXRa IVT, anti-PPARg (NR concentration 270 nM, RXRa partner concentration 90 nM)
# How it was run: as §1
# [3] = tested on: PPARg DBDmut:RXRa IVT, anti-PPARg (DBD mutation: PPARg1 K132A/R137A, NR concentration 270 nM, RXRa partner concentration 90 nM)
# How it was run: as §1
# [4] = tested on: PPARg DBDmut IVT, anti-PPARg (DBD mutation: PPARg1 K132A/R137A, NR concentration 270 nM)
# How it was run: as §1
# [5] = tested on: PPARg homodimer (NR concentration 180 nM)
# How it was run: as §1
# [6] = tested on: PXR:RXRa (NR concentration 270 nM, RXRa partner concentration 90 nM)
# How it was run: as §1
# [7] = tested on: PXR homodimer (NR concentration 270 nM)
# How it was run: as §1
# [8] = tested on: RARa:RXR (NR concentration 270 nM, RXRa partner concentration 90 nM)
# How it was run: as §1
# [9] = tested on: RARa homodimer (NR concentration 270 nM)
# How it was run: as §1
# [10] = tested on: RARb:RXRa (NR concentration 270 nM, RXRa partner concentration 90 nM)
# How it was run: as §1
# [11] = tested on: RARb homodimer (NR concentration 270 nM)
# How it was run: as §1
# [12] = tested on: RARg:RXRa (NR concentration 270 nM, RXRa partner concentration 90 nM)
# How it was run: as §1
# [13] = tested on: RARg homodimer (NR concentration 270 nM)
# How it was run: as §1
# [14] = tested on: RXRa DBDmut IVT, anti-RXR (DBD mutation: RXRa K156A/R161A, NR concentration 90 nM)
# How it was run: as §1
# [15] = tested on: RXRa homodimer (NR concentration 180 nM)
# How it was run: as §1
# [16] = tested on: THRa:RXRa (NR concentration 90 nM, RXRa partner concentration 90 nM)
# How it was run: as §1
# [17] = tested on: THRa homodimer (NR concentration 90 nM)
# How it was run: as §1
# [18] = tested on: VDR:RXRa (NR concentration 270 nM, RXRa partner concentration 90 nM)
# How it was run: as §1
# [19] = tested on: VDR homodimer (NR concentration 270 nM)
# How it was run: as §1
Sequence,PBM binding z-score [1],PBM binding z-score [2],PBM binding z-score [3],PBM binding z-score [4],PBM binding z-score [5],PBM binding z-score [6],PBM binding z-score [7],PBM binding z-score [8],PBM binding z-score [9],PBM binding z-score [10],PBM binding z-score [11],PBM binding z-score [12],PBM binding z-score [13],PBM binding z-score [14],PBM binding z-score [15],PBM binding z-score [16],PBM binding z-score [17],PBM binding z-score [18],PBM binding z-score [19]
CCTTACGGGGCACTCCAGGTTATAGCATCGGAGT,0.818,0.578,-0.912,-1.1,0.148,0.683,-0.195,0.828,-0.55,1.05,0.528,0.714,0.823,-0.513,0.523,3.58,-0.229,0.0326,0.0884
AGAACGAGCGCACGCTGAGTTGATAGCAGAGTAG,-0.589,-0.892,-0.82,-1.39,-1.63,-0.74,-0.523,-0.952,-1.05,-1.05,-1.25,-0.476,-0.51,-0.346,-0.489,-0.752,-1.21,-0.801,-0.599
CGTCCACGGTCATAGGAGGTCAGTGAAGACAGAT,0.0707,2.02,-0.535,-1.15,1.73,3.88,0.754,2.6,0.207,3.65,3.91,3.21,3.97,0.535,2.05,4.28,0.603,3.27,1.18
TCATTTAGGTAAATGCTAGGTGAAAGTCCGATCT,3.13,2.44,1.71,1.17,0.343,0.445,-0.0267,0.799,0.628,0.562,0.541,0.116,0.0576,1.57,0.519,1.69,0.878,0.573,0.0956
AGAATGATGTTAAGATCAGGGAAACAGAATACAT,-0.786,-0.128,-0.544,0.266,-0.958,-0.441,-0.00916,-0.274,0.423,-0.436,-0.787,0.187,0.295,-0.58,0.00873,-0.153,-0.703,-0.114,-0.555
GGATCGAGGGCAAGTTGATAGCAGAGTTTGATGG,3.34,2.56,-0.16,-0.137,1.07,0.76,0.825,0.165,0.158,2.49,1.54,1.6,1.96,1.95,0.72,1.26,0.374,0.959,2.06
AGAATGAGGTGATTAAGATCAGGGAATTGCGGTC,2.96,2.25,0.816,-0.56,-0.484,-0.0501,-0.416,0.0955,-0.457,0.268,0.255,0.185,0.285,0.136,0.381,1.53,0.417,0.0675,-0.688
ATATGTAGTTTACATCCGGGTCATTCAGGCTATG,1.36,2.27,1.09,1.65,1.01,2.91,3.16,2.85,0.262,1.51,2.34,1.83,1.44,1.58,2.1,3.2,2.74,3.49,2.82
TCATATAGGTAATACAGGTGAAGGTCGGCATCTA,4.61,3.61,1.2,1.45,1.83,1.16,0.89,1.69,2.17,1.22,2,1.13,0.974,1.69,1.46,1.31,0.829,1.62,0.817
AGTCAAAGTTCAAGACGAGGTAACGTAAAGCACG,0.127,2.85,1.37,1.3,3.22,4.49,2.5,4.02,1.38,4.84,3.6,5.81,6.02,3.8,4.59,3.9,0.783,4.07,2.85
CCAGACGGGTGAAAGGTAACTCAGTCTGGTACGC,0.482,2.35,-1,-1.51,0.107,0.559,-0.486,1.55,-0.431,0.652,0.112,0.694,0.136,-0.879,1.81,0.461,-0.444,0.319,-0.582
GATACAGGGTCAGCTAGAGGCCAGAGTGTGGAAA,0.974,2.4,-0.57,-0.662,3.47,3.5,0.00381,4.66,-0.116,4.25,3.67,6.74,4.74,1.34,4.41,3.15,0.703,3.39,0.787
TCATATAGGTAAACGCTAGGTGAAAGTCCGATCT,4.49,3.57,1.38,1.29,0.646,0.584,0.4,1.13,0.619,0.474,0.416,0.628,0.523,1.63,0.944,1.52,0.385,1.03,0.251
CGAACGAGGGCATGAGTTGATCGCAAATGCCGAT,2.91,2.12,0.532,-0.694,-0.0725,0.503,-0.144,0.222,-0.96,1.86,0.684,1.04,1.28,2.51,0.767,1.04,-0.361,1.34,1.79
CCTACTGGGCCAAGGCCATTGATCAGTCAAAGCA,2.95,2.89,-0.753,-1.61,0.0949,-0.456,-0.233,-0.557,-0.85,0.554,0.497,-0.179,-0.0334,-1.15,-0.715,0.101,-0.288,-0.446,-0.406
CTCGAAAGGTCGTGCTCACGTGAGTATACCAAAC,0.85,1.55,0.551,0.796,1.35,2.86,-0.121,3.31,-0.039,3.92,2.82,4.15,3.6,1.95,4.71,2.41,-0.0324,3.23,1.06
TCATATAGGTAATAGAGGTGAAAGTCGGCATCTA,4.53,4.06,1.5,0.929,0.919,1.12,0.895,1.92,1.02,1.27,1.33,1.08,0.999,2.14,1.68,1.91,0.432,2.08,0.435
TCATATCGGTAAAAGGTGAAAGTCGGTGTGGTAA,3,3.46,0.579,1.77,2.19,1.25,0.807,2.24,1.92,1.97,2.12,1.68,0.807,1.6,2.29,1.4,0.504,1.54,0.635
TCATAGAGGTAAAAGGTGAAAGTCGGTGTGGTAA,2.72,3.24,0.0344,-0.0644,0.851,2.07,-0.248,3.86,0.918,2.07,1.72,2.5,0.912,1.01,4,1.97,-0.0823,1.48,-0.219
TTACCAAGATGAAGGTCGTTGATCCCTCTGTAGA,0.471,0.0475,0.286,0.663,0.704,1.15,-0.0787,1.18,0.48,0.617,0.806,0.203,0.0937,0.4,0.993,0.726,-0.149,0.991,0.756
TAGCCTAGGTCATTGGGCCATTATAGTACGCATC,3.37,4.19,0.472,0.314,2.65,1.86,-0.263,2.7,-0.217,3.56,3.07,4.19,4.28,1.85,2.96,3.07,1.24,2.54,1.44
CCTTACCGGTCACTCCAGGTTATAGCATCGGAGT,1.13,1.44,-0.00194,-0.042,1.6,1.94,1.24,1.37,1.2,2.9,2.64,2.41,3.52,0.359,0.865,3.88,1.32,1.46,0.951
CCGACCGGGGCAAAGGTTACCATACTCAGTACGA,0.771,3.62,-1.08,-1.57,1.59,2.84,-0.256,4.81,-0.0897,2.66,2.34,3.83,2.02,0.0663,4.51,2.47,0.202,2.06,0.185
TGAATGAGGTTAAAGAACAGGGAACGTGGCGTCG,1.89,2.33,0.69,0.463,0.725,1.13,0.0217,1.52,0.262,1.95,0.64,1.86,1.5,1.33,2.68,2.03,0.34,1.12,0.66
CAAACTAGGTCACAGAGGTCAAATTCCGTGCGTA,8.77,8.98,8.04,3.55,6.47,7.14,12.3,7.83,3.22,5.4,5.28,7.51,7.97,3.34,8.2,4.68,3.09,8.11,6.96
ACAGACAGTTGAGTGAAGGTAACTCAGCTGGACG,-0.279,0.038,-0.108,-0.693,-0.3,-0.386,-0.571,-0.397,-0.00601,-0.0285,-0.475,0.0376,0.211,-0.165,0.132,0.662,-0.514,-0.356,-0.463
CCCGAAAGGTCGGTTGAGGTGAGTATACGGATAA,0.203,0.845,-0.316,-0.0998,1.28,3.49,0.481,2.51,0.922,3.33,2.61,2.9,3,0.858,2.41,4.99,1.8,2.57,0.636
CCTAGCAGGCCAATCTGGGTCACCCAAGGCTTGA,3.64,4.92,-0.253,-1.35,0.456,1.03,-0.451,1.59,-0.135,1.62,2.55,1.34,1.38,-0.396,1.07,3.92,0.793,0.707,-0.51
GATACAGGGTCAGCCAGAGGCCAGAGTATGGAAA,1.1,2.63,0.315,-0.142,2.32,3.4,-0.204,4.58,0.402,4.19,3.47,6.84,4.98,1.17,4.6,3.13,0.534,3.64,0.682
ATATGTAGGTTAGCTAGGGTCATTCAGACTAGGC,6.58,6.18,2.95,1.89,3.4,5.64,2.1,4.85,1.52,2.71,3.17,3.33,2.68,1.24,3.71,5,2.64,5.2,3.63
